Data from PubChem BioAssay AID1159580 (chemical genetic matrix, 2015).
About 2,000 (36%) of roughly 5,500 compounds were called active. Not shown: some 18% with an inconclusive outcome. Some of the results follow. A number with no mark means an inactive call. Cut-off read from the data, not from the text of the source: active = normalized growth mostly below about 0.91 (no sharp cut-off); inconclusive = no clear call, values can overlap the other calls; inactive = mostly above about 0.92.

Assay: chemical genetic growth profiling, strain panel (AID 1159580);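 note: tested at 20 µM; growth read once vehicle control cultures reached saturation at 30 °C; 1 = growth at the plate median or of vehicle wells; lower values mean less growth of the strain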
Details: growth OD
[1] = S. cerevisiae deletion strains, locus YAL013W, strain DEP1, active compounds read low
[2] = S. cerevisiae deletion strains, locus YDR150W, strain NUM1, active compounds read low
[3] = S. cerevisiae deletion strains, locus YGR229C, strain SMI1, active compounds read low
[4] = S. cerevisiae deletion strains, locus YNL153C, strain GIM3, active compounds read low
[5] = S. cerevisiae deletion strains, locus YNL322C, strain KRE1, active compounds read low
[6] = S. cerevisiae deletion strains, locus YBR229C, strain ROT2, active compounds read low
[7] = S. cerevisiae deletion strains, locus YDL101C, strain DUN1, active compounds read low
[8] = S. cerevisiae deletion strains, locus YEL061C, strain CIN8, active compounds read low
[9] = S. cerevisiae deletion strains, locus YGR078C, strain PAC10, active compounds read low
[10] = S. cerevisiae deletion strains, locus YHR030C, strain SLT2, active compounds read low
[11] = S. cerevisiae deletion strains, locus YHR087W, strain rtc3, active compounds read low
[12] = S. cerevisiae deletion strains, locus YJR043C, strain POL32, active compounds read low
[13] = S. cerevisiae deletion strains, locus YJR075W, strain HOC1, active compounds read low
[14] = S. cerevisiae deletion strains, locus YKL190W, strain CNB1, active compounds read low
[15] = S. cerevisiae deletion strains, locus YLR039C, strain RIC1, active compounds read low
[16] = S. cerevisiae deletion strains, locus YLR058C, strain SHM2 (second series), active compounds read low
[17] = S. cerevisiae deletion strains, locus YLR085C, strain ARP6, active compounds read low
[18] = S. cerevisiae deletion strains, locus YLR262C, strain YPT6, active compounds read low
[19] = S. cerevisiae deletion strains, locus YML094W, strain GIM5, active compounds read low
[20] = S. cerevisiae deletion strains, locus YMR219W, strain ESC1, active compounds read low
[21] = S. cerevisiae deletion strains, locus YMR263W, strain SAP30, active compounds read low
[22] = S. cerevisiae deletion strains, locus YMR307W, strain GAS1, active compounds read low
[23] = S. cerevisiae deletion strains, locus YNL128W, strain TEP1, active compounds read low
[24] = S. cerevisiae deletion strains, locus YNL298W, strain CLA4 (second series), active compounds read low
[25] = S. cerevisiae deletion strains, locus YNR030W, strain Alg12, active compounds read low
[26] = S. cerevisiae deletion strains, locus YPL055C, strain LGE1, active compounds read low
[27] = S. cerevisiae deletion strains, locus YPL241C, strain CIN2, active compounds read low
[28] = S. cerevisiae deletion strains, locus YPR135W, strain CTF4, active compounds read low
[29] = S. cerevisiae strains, strain wild type, active compounds read low

Clc1ccc(N2CC3CCC(C2)N3)nn1
normalized growth [1]: 1.04
normalized growth (S. cerevisiae deletion strains, locus YAL040C, strain CLN3, active compounds read low): 1.01
normalized growth (S. cerevisiae deletion strains, locus YCL061C, strain MRC1 (second series), active compounds read low): 1.01
normalized growth [2]: 1
normalized growth (S. cerevisiae deletion strains, locus YDR363W, strain ESC2, active compounds read low): 1.01
normalized growth (S. cerevisiae deletion strains, locus YER002W, strain NOP16, active compounds read low): 1
normalized growth [3]: 1.03
normalized growth [4]: 1.01
normalized growth (S. cerevisiae deletion strains, locus YNL175C, strain NOP13, active compounds read low): 0.995
normalized growth (S. cerevisiae deletion strains, locus YNL197C, strain WHI3, active compounds read low): 1
normalized growth (S. cerevisiae deletion strains, locus YNL224C, strain SQS1, active compounds read low): 1
normalized growth [5]: 1.04
normalized growth (S. cerevisiae deletion strains, locus YOR083W, strain WHI5 (second series), active compounds read low): 0.959

CCOC(=O)N/N=C\c1cccs1
normalized growth [1]: 0.995
normalized growth [6]: 1
normalized growth [7]: 0.982
normalized growth [2]: 0.996
normalized growth [8]: 1
normalized growth [9]: 1
normalized growth [10]: 1.05
normalized growth [11]: 0.992
normalized growth [12]: 0.984
normalized growth [13]: 0.972
normalized growth [14]: 1.01
normalized growth [15]: 1.07
normalized growth [16]: 1.02
normalized growth [17]: 1.01
normalized growth [18]: 1.05
normalized growth [19]: 0.996
normalized growth [20]: 1
normalized growth [21]: 0.997
normalized growth [22]: 1.02
normalized growth [23]: 1
normalized growth [4]: 0.996
normalized growth [24]: 1.03
normalized growth [5]: 1.01
normalized growth [25]: 1
normalized growth [26]: 1.01
normalized growth [27]: 0.993
normalized growth [28]: 0.948
normalized growth [29]: 1.01

NC(=S)N/N=C\c1ccccc1
normalized growth [1]: 0.991
normalized growth [6]: 1.02
normalized growth [7]: 0.987
normalized growth [2]: 0.963
normalized growth [8]: 0.902 (active)
normalized growth [9]: 1.02
normalized growth [10]: 0.823
normalized growth [11]: 1.06
normalized growth [12]: 1
normalized growth [13]: 1.04
normalized growth [14]: 0.973
normalized growth [15]: 1.13
normalized growth [16]: 1.01
normalized growth [17]: 0.301 (active)
normalized growth [18]: 1.08
normalized growth [19]: 0.872
normalized growth [20]: 1
normalized growth [21]: 0.982
normalized growth [22]: 0.579 (active)
normalized growth [4]: 0.971
normalized growth [24]: 0.836 (active)
normalized growth [5]: 1.03
normalized growth [25]: 0.925
normalized growth [26]: 0.872
normalized growth [27]: 0.983
normalized growth [28]: 0.886
normalized growth [29]: 0.974

O=C(N/N=C\c1cccs1)c1ccccc1CO
normalized growth [1]: 0.998
normalized growth [6]: 1.01
normalized growth [7]: 0.997
normalized growth (S. cerevisiae deletion strains, locus YDL134C, strain PPH21, active compounds read low): 1
normalized growth [2]: 1
normalized growth [8]: 0.994
normalized growth [9]: 0.994
normalized growth [3]: 1
normalized growth [10]: 1
normalized growth [11]: 1
normalized growth (S. cerevisiae deletion strains, locus YJL187C, strain SWE1, active compounds read low): 0.989
normalized growth [12]: 0.999
normalized growth [13]: 0.995
normalized growth [15]: 0.999
normalized growth [16]: 1.01
normalized growth [17]: 0.996
normalized growth [18]: 1.04
normalized growth [19]: 0.986
normalized growth [20]: 1
normalized growth [21]: 0.997
normalized growth [22]: 1
normalized growth [23]: 1.01
normalized growth [4]: 0.99
normalized growth [24]: 1
normalized growth [5]: 0.996
normalized growth [25]: 1.01
normalized growth (S. cerevisiae deletion strains, locus YOL006C, strain TOP1, active compounds read low): 0.994
normalized growth [26]: 1.01
normalized growth [27]: 0.992
normalized growth [28]: 1.04
